The test system of one test is HCI11 (cells of an ER-positive luminal breast cancer xenograft). Put plainly: cell viability (% of vehicle); higher = less cytotoxic. The settings on record: 10 µM; 72 h.
A further test deals with HCI16 (cells of a triple-negative basal-like breast cancer xenograft). The description is as above. As to conditions: 10 µM; 72 h.
Test [1] deals with UCD52 (cells of a triple-negative basal-like breast cancer xenograft). The test is described as above. The settings on record: 10 µM; 72 h.
The next test relates to HCI03 (cells of an ER-positive luminal breast cancer xenograft). The test is described as above. As to conditions: 10 µM; 72 h.
The next test relates to HCI13 (cells of an ER-positive luminal breast cancer xenograft). The test is described as above. The settings on record: 10 µM; 72 h.
The subject of another test is WHIM2 (cells of a triple-negative basal-like breast cancer xenograft). The test is described as above. As to conditions: 10 µM; 72 h.
The test system of the next test is HCI01 (cells of a triple-negative basal-like breast cancer xenograft). Description: cell viability of combination (% of vehicle); higher = less cytotoxic. The settings on record: 1 µM; 72 h; partner dose: 10 nM. As to the method: (§1)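 PDX cells were treated for 72 h with each drug at 1 µM plus carfilzomib (10 nM; 100 nM for WHIM2). Luciferase viability is expressed as percent of vehicle.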
In test [2] the test system is UCD52. Described as above. As to conditions: 1 µM; 72 h; partner dose: 10 nM. As to the method: as §1
In the next test the test system is HCI09 (cells of a triple-negative luminal androgen receptor type breast cancer xenograft). Description: cell viability (% of vehicle); higher = less cytotoxic. As to conditions: 10 µM; 72 h.
The subject of another test is WHIM30 (cells of a triple-negative basal-like breast cancer xenograft). Described as above. As to conditions: 10 µM; 72 h.

± gives the standard deviation of the averaged measurements.

Take `COc1cccc(-c2ccc(NC(=O)C3=C(C(=O)O)CCC3)c(F)c2)c1` [Vidofludimus]: the cell viability with HCI11 was determined as 99.5.

As for `COc1ccc(C=CC(=O)Nc2ccccc2C(=O)O)cc1OC` [Tranilast], the cell viability in the test with HCI11 was found to be 87.9; with HCI16 it was 108; in the test on UCD52 [1], 116 ± 8.9.

Consider `CC(C=CC1=C(C)CCCC1(C)C)=CC=CC(C)=CC(=O)O` [Tretinoin (Aberela)], for which the cell viability in the test with HCI03 came to 143; in the test on HCI11 it was 149; in the test with HCI13, 146 ± 12; in the test with HCI16 it was 175; in the test with WHIM2, 58.5 ± 19.

Regarding `COc1cccc2c1C(=O)c1c(O)c3c(c(O)c1C2=O)CC(O)(C(=O)CO)CC3OC1CC(N)C(O)C(C)O1.Cl` (stereo unspecified) [Doxorubicin (Adriamycin) HCl] + CC(C)C[C@H](NC(=O)[C@H](CCc1ccccc1)NC(=O)CN1CCOCC1)C(=O)N[C@@H](Cc1ccccc1)C(=O)N[C@@H](CC(C)C)C(=O)[C@@]1(C)CO1 [Carfilzomib], the “cell viability of combination” value in the test with HCI01 was found to be 60.9; in the test on UCD52 [2] it was 30.2.

Take `CC(NCc1ccc(OCc2cccc(F)c2)cc1)C(N)=O.CS(=O)(=O)O` (stereo unspecified) [Safinamide Mesylate]: the cell viability with HCI11 was 161; with HCI13, 191 ± 36; with UCD52 [1], 190 ± 11; in the test with WHIM2, 184 ± 45.

Regarding `Nc1nc2ccc(OC(F)(F)F)cc2s1` [Riluzole], the cell viability in the test with HCI03 was 158; with HCI11, 162; in the test with HCI13, 161 ± 27; in the test on HCI16 it was 139; with UCD52 [1], 175 ± 15; in the test on WHIM2, 145 ± 7.3.

With `O=C(CCCCCCNC(=O)c1cnc(N(c2ccccc2)c2ccccc2)nc1)NO` [Rocilinostat (ACY-1215)], the cell viability in the test on HCI03 was 108; in the test on HCI09, 45.1 ± 28; with HCI13, 49.3 ± 7.8; in the test on WHIM2, 51.2 ± 8.8.

`Oc1ccc(C=Cc2cc(O)cc(O)c2)cc1` [Resveratrol]: the values for the cell viability with HCI09, with HCI16 and with WHIM2 were 196 ± 110, 174 and 191 ± 54, respectively.

In the case of `c1cn2cc(-c3ccc4cn[nH]c4c3)nc(Nc3ccc(N4CCOCC4)cc3)c2n1`, the cell viability in the test with HCI11 worked out at 125; with HCI16, 86.2.

Take `CN(C)c1ccc(O)c2c1CC1CC3C(N(C)C)C(=O)C(C(N)=O)=C(O)C3(O)C(=O)C1=C2O.Cl` (stereo unspecified) [Minocycline HCl] + CC(C)C[C@H](NC(=O)[C@H](CCc1ccccc1)NC(=O)CN1CCOCC1)C(=O)N[C@@H](Cc1ccccc1)C(=O)N[C@@H](CC(C)C)C(=O)[C@@]1(C)CO1 [Carfilzomib]: the “cell viability of combination” value with HCI01 was found to be 83.9; in the test on UCD52 [2] it was 65.9.

As for `CCC(NC(=O)C(C)NC)C(=O)N1CC(O)CC1Cc1c(-c2[nH]c3cc(F)ccc3c2CC2CC(O)CN2C(=O)C(CC)NC(=O)C(C)NC)[nH]c2cc(F)ccc12` (stereo unspecified) + CC(C)C[C@H](NC(=O)[C@H](CCc1ccccc1)NC(=O)CN1CCOCC1)C(=O)N[C@@H](Cc1ccccc1)C(=O)N[C@@H](CC(C)C)C(=O)[C@@]1(C)CO1 [Carfilzomib], the “cell viability of combination” value came out at 61.9 with HCI01 and 43 in the test on UCD52 [2].

In the case of `Clc1ccc(C(Cn2ccnc2)OCc2c(Cl)cccc2Cl)c(Cl)c1.O=[N+]([O-])O` (stereo unspecified) [Isoconazole nitrate] + CC(C)C[C@H](NC(=O)[C@H](CCc1ccccc1)NC(=O)CN1CCOCC1)C(=O)N[C@@H](Cc1ccccc1)C(=O)N[C@@H](CC(C)C)C(=O)[C@@]1(C)CO1 [Carfilzomib], the entries for the “cell viability of combination” value in the test on HCI01 and with UCD52 [2] were 92.6 and 61.5, respectively.

As to `CN1CCC(COc2cnc(-c3cccc(Cn4nc(-c5cccc(C#N)c5)ccc4=O)c3)nc2)CC1` + CC(C)C[C@H](NC(=O)[C@H](CCc1ccccc1)NC(=O)CN1CCOCC1)C(=O)N[C@@H](Cc1ccccc1)C(=O)N[C@@H](CC(C)C)C(=O)[C@@]1(C)CO1 [Carfilzomib], the “cell viability of combination” value turned out to be 80.4 with HCI01 and 57 with UCD52 [2].

For the compound `O=C(Nc1nc2cccc(-c3ccc(CN4CCS(=O)(=O)CC4)cc3)n2n1)C1CC1`, the cell viability was found to be 186 ± 51 with HCI09 and 147 ± 9.8 with WHIM30.

Turning to `CC=C1NC(=O)C2CSSCCC=CC(CC(=O)NC(C(C)C)C(=O)N2)OC(=O)C(C(C)C)NC1=O` (stereo unspecified) [Romidepsin (FK228, depsipeptide)], the cell viability is 177 in the test with HCI03, 77.5 ± 29 in the test on HCI09, 66.1 ± 6.7 in the test on HCI13 and 34.4 ± 4.2 with WHIM2.

For the compound `CSc1ccc2c(c1)N(CCC1CCCCN1C)c1ccccc1S2.Cl` (stereo unspecified) [Thioridazine HCl] + CC(C)C[C@H](NC(=O)[C@H](CCc1ccccc1)NC(=O)CN1CCOCC1)C(=O)N[C@@H](Cc1ccccc1)C(=O)N[C@@H](CC(C)C)C(=O)[C@@]1(C)CO1 [Carfilzomib], the results for the “cell viability of combination” value in the test on HCI01 and with UCD52 [2] were 77.7 and 64.4, respectively.

Regarding `O=C(CCCCCCC(=O)Nc1ccccc1)NO` [Vorinostat (SAHA, MK0683)], the cell viability in the test on HCI09 amounted to 46.1 ± 37; in the test with HCI11, 21.7; with HCI13 it was 61 ± 23; with WHIM2 it was 47.5 ± 4.1.

As to `Cc1nc(-c2ccc(OCC(C)C)c(C#N)c2)sc1C(=O)O` [Febuxostat], in the test on HCI16, the cell viability came to 191.

With `O=c1c(-c2ccc(O)cc2)coc2cc(O)cc(O)c12` [Genistein], the cell viability in the test with HCI03 came to 160; in the test with HCI11 it was 129; with HCI16 it was 183; in the test on UCD52 [1], 189 ± 34; in the test with WHIM2, 121 ± 5.2.

In the case of `Cc1c(Cl)cccc1Nc1ccccc1C(=O)O` [Tolfenamic Acid] + CC(C)C[C@H](NC(=O)[C@H](CCc1ccccc1)NC(=O)CN1CCOCC1)C(=O)N[C@@H](Cc1ccccc1)C(=O)N[C@@H](CC(C)C)C(=O)[C@@]1(C)CO1 [Carfilzomib], the “cell viability of combination” value in the test on HCI01 amounted to 74.7; in the test with UCD52 [2] it was 69.7.

`[O-]n1ccccc1=S.[O-]n1ccccc1=S.[Zn+2]` [Zinc Pyrithione] + CC(C)C[C@H](NC(=O)[C@H](CCc1ccccc1)NC(=O)CN1CCOCC1)C(=O)N[C@@H](Cc1ccccc1)C(=O)N[C@@H](CC(C)C)C(=O)[C@@]1(C)CO1 [Carfilzomib]: the “cell viability of combination” value in the test on HCI01 is 68.3; in the test with UCD52 [2], 42.8.

`CCC(=C(c1ccccc1)c1ccc(OCCN(C)C)cc1)c1ccccc1.O=C(O)CC(O)(CC(=O)O)C(=O)O` [Tamoxifen Citrate] + CC(C)C[C@H](NC(=O)[C@H](CCc1ccccc1)NC(=O)CN1CCOCC1)C(=O)N[C@@H](Cc1ccccc1)C(=O)N[C@@H](CC(C)C)C(=O)[C@@]1(C)CO1 [Carfilzomib]: the “cell viability of combination” value came to 90.4 in the test on HCI01 and 71.2 in the test with UCD52 [2].

With `CCCCc1oc2ccc(NS(C)(=O)=O)cc2c1C(=O)c1ccc(OCCCN(CCCC)CCCC)cc1` [Dronedarone] + CC(C)C[C@H](NC(=O)[C@H](CCc1ccccc1)NC(=O)CN1CCOCC1)C(=O)N[C@@H](Cc1ccccc1)C(=O)N[C@@H](CC(C)C)C(=O)[C@@]1(C)CO1 [Carfilzomib], the “cell viability of combination” value in the test with HCI01 was determined as 76.1; with UCD52 [2] it was 59.3.

Turning to `COc1ccc2c(O[C@H]3CC4C(=O)N(C)CCCC/C=C\[C@H]5C[C@@]5(C(=O)NS(=O)(=O)C5CC5)NC(=O)[C@@H]4C3)cc(-c3nc(C(C)C)cs3)nc2c1C` (stereo partly specified) [Simeprevir] + CC(C)C[C@H](NC(=O)[C@H](CCc1ccccc1)NC(=O)CN1CCOCC1)C(=O)N[C@@H](Cc1ccccc1)C(=O)N[C@@H](CC(C)C)C(=O)[C@@]1(C)CO1 [Carfilzomib], the “cell viability of combination” value is 82.7 in the test with HCI01 and 62.5 in the test with UCD52 [2].

On to `CCCCc1oc2ccc(NS(C)(=O)=O)cc2c1C(=O)c1ccc(OCCCN(CCCC)CCCC)cc1.Cl` [Dronedarone HCl] + CC(C)C[C@H](NC(=O)[C@H](CCc1ccccc1)NC(=O)CN1CCOCC1)C(=O)N[C@@H](Cc1ccccc1)C(=O)N[C@@H](CC(C)C)C(=O)[C@@]1(C)CO1 [Carfilzomib], for which the “cell viability of combination” value with HCI01 was 92.3; in the test on UCD52 [2] it was 59.9.

As for `CO[C@H]1C[C@@H]2CC[C@@H](C)[C@@](O)(O2)C(=O)C(=O)N2CCCC[C@H]2C(=O)O[C@H]([C@H](C)C[C@@H]2CC[C@@H](OC(=O)C(C)(CO)CO)[C@H](OC)C2)CC(=O)[C@H](C)/C=C(\C)[C@@H](O)[C@@H](OC)C(=O)[C@H](C)C[C@H](C)/C=C/C=C/C=C/1C` [Temsirolimus] + CC(C)C[C@H](NC(=O)[C@H](CCc1ccccc1)NC(=O)CN1CCOCC1)C(=O)N[C@@H](Cc1ccccc1)C(=O)N[C@@H](CC(C)C)C(=O)[C@@]1(C)CO1 [Carfilzomib], the figures for the “cell viability of combination” value with HCI01 and in the test on UCD52 [2] were 72.4 and 49.5, respectively.

For `CC(O)C(=O)O.CCOc1ccc2nc3cc(N)ccc3c(N)c2c1.O` [Ethacridine lactate monohydrate] + CC(C)C[C@H](NC(=O)[C@H](CCc1ccccc1)NC(=O)CN1CCOCC1)C(=O)N[C@@H](Cc1ccccc1)C(=O)N[C@@H](CC(C)C)C(=O)[C@@]1(C)CO1 [Carfilzomib], the “cell viability of combination” value was determined as 74.3 in the test with HCI01 and 66.7 in the test with UCD52 [2].

`COc1cc2c(Oc3ccc(NC(=O)C4(C(=O)Nc5ccc(F)cc5)CC4)cc3F)ccnc2cc1OCCCN1CCOCC1` + CC(C)C[C@H](NC(=O)[C@H](CCc1ccccc1)NC(=O)CN1CCOCC1)C(=O)N[C@@H](Cc1ccccc1)C(=O)N[C@@H](CC(C)C)C(=O)[C@@]1(C)CO1 [Carfilzomib]: the “cell viability of combination” value in the test with HCI01 came out at 75.8; with UCD52 [2], 32.5.

As for `CCN(CC)CCCC(C)Nc1ccnc2cc(Cl)ccc12.O=P(O)(O)O.O=P(O)(O)O` (stereo unspecified) [Chloroquine diphosphate] + CC(C)C[C@H](NC(=O)[C@H](CCc1ccccc1)NC(=O)CN1CCOCC1)C(=O)N[C@@H](Cc1ccccc1)C(=O)N[C@@H](CC(C)C)C(=O)[C@@]1(C)CO1 [Carfilzomib], the entries for the “cell viability of combination” value with HCI01 and in the test on UCD52 [2] were 64 and 52.9, respectively.

Values taken from the supplement of paper PMC6992640.
